# Data from PubChem BioAssay (Tox21).
# Where “and” joins values, the source holds several entries; their conditions need not be identical. Equal entries are not always repeated. Results filed as inconclusive are left out. Where a call stands in place of a potency, no number is given. A structure can be active in one record and inactive in another. Calls of active or inactive are those of the source. Calls follow the shape of the dose curve; as a rule, active = well fitted curve in the direction sought with a large enough effect in the repeat runs; inconclusive = weak or mixed curves; inactive = no such curve, though single readings can be large; an effect the other way counts as inactive or inconclusive.
# Test: qHTS RealTime-Glo MT Cell Viability Assay in HepG2 cells - 40 hour (AID 1224870); also: nearly all actives have a fitted effect of over 50% in size
# Conditions: RealTime-Glo luminescence; series mostly up to 76.8 µM; activity change, negative = cytotoxic: at the top concentration
# In short: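 Real-time viability: cells seeded at 600 per well together with NanoLuc and cell-permeant prosubstrate, compounds added after 5 h incubation. Luminescence tracked at 0, 8, 16, 24, 32 and 40 h of exposure.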
# Potency is read from the fitted curve at half-maximal effect.
SMILES,Potency,"activity change, negative = cytotoxic"
NC(=Nc1ccccc1)Nc1ccccc1,inactive,
CC(=O)OCC1=C(C(=O)O)N2C(=O)[C@@H](NC(=O)Cc3cccs3)[C@H]2SC1,,3.38% [at 35.3 µM] (inactive)
COC(=O)c1cccc(C(=O)OC)c1,inactive,
Cc1cccc(O)c1C,inactive,
CC(=O)Nc1ccc(C(=O)CCl)cc1,inactive and 24.5 µM (active),
OCCN1CCNCC1,inactive,
[Cl][In]([Cl])[Cl],inactive,
O,inactive,
C=C(C)C(=O)O,inactive,
O=C(Cl)c1cccc(C(=O)Cl)c1,inactive,
CC(=O)C1=C(C)[C@@H]2C[C@@]3(C1)[C@H](C)CC[C@H]3C2(C)C,inactive,
C#CC(C)(CC)OC(=O)c1ccccc1C(=O)O (configuration not stated),,0.778% [at 35.3 µM] (inactive)
CCCCOCCOC(=O)c1ccccc1C(=O)OCCOCCCC,inactive,
O=C(O)CP(=O)(O)O,,-3.98% [at 35.3 µM] (inactive)
c1ccc2cc3c(ccc4ccccc43)cc2c1,inactive,
O=C(O)c1cn(-c2ccc(F)cc2)c2cc(N3CCNCC3)c(F)cc2c1=O,inactive,
CC(=O)O[C@]1(C(C)=O)CC[C@H]2[C@@H]3C[C@H](C)C4=CC(=O)CC[C@]4(C)[C@H]3CC[C@@]21C,inactive,
CCCN[C@H]1CCc2nc(N)sc2C1,inactive,

# Test: A CellTox Green Cytotoxicity Assay to monitor cytotoxicity in HEK293 cells - 40 hour (AID 1224871); also: nearly all actives have a fitted effect of over 45% in size
# Conditions: CellTox Green fluorescence; series mostly up to 76.8 µM; cytotoxicity increase: at the top concentration
# In short: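 HEK293 cells, 600/well, were preincubated 5 hours and then exposed to compounds at 37 C for up to 40 hours. A cell-impermeant cyanine dye staining dead-cell DNA was read by fluorescence at 0, 8, 16, 24, 32 and 40 h time points.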
SMILES,Potency,cytotoxicity increase
CCOc1ccccc1C(N)=O,inactive,
C/C=C/c1ccc(OCC)c(O)c1,,0.467% (inactive)
Nc1nc(=S)c2[nH]cnc2[nH]1,inactive,
O=c1n(CC2CO2)c(=O)n(CC2CO2)c(=O)n1CC1CO1 (configuration not stated),inactive,
CCC[C@H](N[C@@H](C)C(=O)N1[C@H](C(=O)O)C[C@@H]2CCCC[C@@H]21)C(=O)OCC,inactive,
O=C1Nc2ccccc2C1(c1ccc(O)cc1)c1ccc(O)cc1,inactive,
CC[C@]1(O)C[C@@H]2CN(CCc3c([nH]c4ccccc34)[C@@](C(=O)OC)(c3cc4c(cc3OC)N(C)[C@H]3[C@@](O)(C(=O)OC)[C@H](OC(C)=O)[C@]5(CC)C=CCN6CC[C@]43[C@@H]65)C2)C1,inactive,
CCCCCCC(O)CCCCCCCCCCC(=O)O (configuration not stated),inactive,
CCN(CC)c1ccc2c(C)cc(=O)oc2c1,inactive,
NCCO,inactive,
CC(=O)OCCOCCOCCOC(C)=O,inactive,
O=C(O)c1cccc(C(=O)O)c1,inactive,
C=C(C)C1CC=C(C)C(OC(C)=O)C1 (configuration not stated),,-4.81% (inactive)
O=C(Oc1ccccc1)c1ccccc1O,,7.92% [at 35.3 µM] (inactive)
CCC(=O)/C=C/C1C(C)=CCCC1(C)C (configuration not stated),49.1 µM (active) and inactive,
CC(C)(C)NC(=O)[C@@H]1CN(Cc2cccnc2)CCN1C[C@@H](O)C[C@@H](Cc1ccccc1)C(=O)N[C@H]1c2ccccc2C[C@H]1O,inactive,
COC(=O)/C=C/c1ccccc1,inactive and 21.9 µM (active),
CC(C)(C)NCC(O)c1cc(O)cc(O)c1 (configuration not stated),,-11.7% [at 35.3 µM] (inactive)
Cc1ccnc2c1NC(=O)c1cccnc1N2C1CC1,inactive,

SMILES,Potency,cytotoxicity increase
NC(=Nc1ccccc1)Nc1ccccc1,inactive,
CC(=O)OCC1=C(C(=O)O)N2C(=O)[C@@H](NC(=O)Cc3cccs3)[C@H]2SC1,,-8.03% [at 35.3 µM] (inactive)
COC(=O)c1cccc(C(=O)OC)c1,inactive and 38.9 µM (active),
Cc1cccc(O)c1C,,-3.02% (inactive)
CC(=O)Nc1ccc(C(=O)CCl)cc1,inactive and 15.5 µM (active),
OCCN1CCNCC1,,-7.1% (inactive)
[Cl][In]([Cl])[Cl],,-6.85% (inactive)
O,inactive,
C=C(C)C(=O)O,inactive,
O=C(Cl)c1cccc(C(=O)Cl)c1,inactive,
CC(=O)C1=C(C)[C@@H]2C[C@@]3(C1)[C@H](C)CC[C@H]3C2(C)C,32.3 µM (active) and inactive,
C#CC(C)(CC)OC(=O)c1ccccc1C(=O)O (configuration not stated),,4.38% [at 35.3 µM] (inactive)
CCCCOCCOC(=O)c1ccccc1C(=O)OCCOCCCC,inactive,
O=C(O)CP(=O)(O)O,,0.105% [at 35.3 µM] (inactive)
c1ccc2cc3c(ccc4ccccc43)cc2c1,inactive,
O=C(O)c1cn(-c2ccc(F)cc2)c2cc(N3CCNCC3)c(F)cc2c1=O,inactive,
CC(=O)O[C@]1(C(C)=O)CC[C@H]2[C@@H]3C[C@H](C)C4=CC(=O)CC[C@]4(C)[C@H]3CC[C@@]21C,48.9 µM (active) and inactive,
CCCN[C@H]1CCc2nc(N)sc2C1,inactive,

# Test: qHTS RealTime-Glo MT Cell Viability Assay in HEK293 cells - 16 hour (AID 1224872); also: nearly all actives have a fitted effect of over 50% in size; as to activity change, negative = cytotoxicity: top concentration of the series differs between compounds
# Conditions: RealTime-Glo luminescence; series mostly up to 76.8 µM; activity change, negative = cytotoxicity: at the top concentration
# In short: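 Tox21 10K qHTS, HEK293, 600 cells/well, RealTime-Glo reagent co-dispensed with cells; 5 h preincubation, compound by pintool, 37 C, luminescence at 0–40 h.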
SMILES,Potency,"activity change, negative = cytotoxicity"
CCOc1ccccc1C(N)=O,inactive,
C/C=C/c1ccc(OCC)c(O)c1,inactive,
Nc1nc(=S)c2[nH]cnc2[nH]1,,-23.7% [at 35.3 µM] (inactive)
O=c1n(CC2CO2)c(=O)n(CC2CO2)c(=O)n1CC1CO1 (configuration not stated),inactive,
CCC[C@H](N[C@@H](C)C(=O)N1[C@H](C(=O)O)C[C@@H]2CCCC[C@@H]21)C(=O)OCC,inactive,
O=C1Nc2ccccc2C1(c1ccc(O)cc1)c1ccc(O)cc1,,-6.38% [at 35.3 µM] (inactive)
CC[C@]1(O)C[C@@H]2CN(CCc3c([nH]c4ccccc34)[C@@](C(=O)OC)(c3cc4c(cc3OC)N(C)[C@H]3[C@@](O)(C(=O)OC)[C@H](OC(C)=O)[C@]5(CC)C=CCN6CC[C@]43[C@@H]65)C2)C1,,-32% [at 35.3 µM] (inactive)
CCCCCCC(O)CCCCCCCCCCC(=O)O (configuration not stated),inactive,
CCN(CC)c1ccc2c(C)cc(=O)oc2c1,39.2 µM (active),
NCCO,inactive,
CC(=O)OCCOCCOCCOC(C)=O,inactive,
O=C(O)c1cccc(C(=O)O)c1,inactive,
C=C(C)C1CC=C(C)C(OC(C)=O)C1 (configuration not stated),inactive,
O=C(Oc1ccccc1)c1ccccc1O,inactive,
CCC(=O)/C=C/C1C(C)=CCCC1(C)C (configuration not stated),inactive,
CC(C)(C)NC(=O)[C@@H]1CN(Cc2cccnc2)CCN1C[C@@H](O)C[C@@H](Cc1ccccc1)C(=O)N[C@H]1c2ccccc2C[C@H]1O,inactive,
COC(=O)/C=C/c1ccccc1,,-2.11% (inactive)
CC(C)(C)NCC(O)c1cc(O)cc(O)c1 (configuration not stated),,2.46% [at 35.3 µM] (inactive)
Cc1ccnc2c1NC(=O)c1cccnc1N2C1CC1,inactive,

SMILES,Potency,"activity change, negative = cytotoxicity"
NC(=Nc1ccccc1)Nc1ccccc1,,0.983% [at 35.3 µM] (inactive)
CC(=O)OCC1=C(C(=O)O)N2C(=O)[C@@H](NC(=O)Cc3cccs3)[C@H]2SC1,,0.424% [at 35.3 µM] (inactive)
COC(=O)c1cccc(C(=O)OC)c1,inactive,
Cc1cccc(O)c1C,inactive,
CC(=O)Nc1ccc(C(=O)CCl)cc1,inactive and 13.8 µM (active),
OCCN1CCNCC1,15.8 µM (active),
[Cl][In]([Cl])[Cl],,27.4% (inactive)
O,inactive,
C=C(C)C(=O)O,inactive,
O=C(Cl)c1cccc(C(=O)Cl)c1,inactive,
CC(=O)C1=C(C)[C@@H]2C[C@@]3(C1)[C@H](C)CC[C@H]3C2(C)C,inactive,
C#CC(C)(CC)OC(=O)c1ccccc1C(=O)O (configuration not stated),,5.66% [at 35.3 µM] (inactive)
CCCCOCCOC(=O)c1ccccc1C(=O)OCCOCCCC,,-24% (inactive)
O=C(O)CP(=O)(O)O,,-2.23% [at 35.3 µM] (inactive)
c1ccc2cc3c(ccc4ccccc43)cc2c1,,2.23% (inactive)
O=C(O)c1cn(-c2ccc(F)cc2)c2cc(N3CCNCC3)c(F)cc2c1=O,inactive,
CC(=O)O[C@]1(C(C)=O)CC[C@H]2[C@@H]3C[C@H](C)C4=CC(=O)CC[C@]4(C)[C@H]3CC[C@@]21C,17.4 µM (active),
CCCN[C@H]1CCc2nc(N)sc2C1,inactive,
